Assay results published in PubChem BioAssay (NCATS).
Inconclusive results are not listed. Calls of active or inactive are those of the source. Calls come from the whole dose curve; as a rule, active = well fitted curve in the direction sought with a large enough effect; inconclusive = small, poorly fitted or top-dose-only effect, or another doubt; inactive = no such curve, though single readings can be large; an effect the other way counts as inactive or inconclusive.

Legend:
MCC-13 = test: qHTS assay to identify novel small-molecules to repurpose for Merkel cell carcinoma treatment (AID 1296009); conditions: MCC and control cell lines, CellTiter-Glo viability, 72 h; series mostly up to 46 µM; note: nearly all actives have a fitted effect of over 60% in size
Procedure, shortened: (§1)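 After compound transfer in DMSO, plates were kept 72 hr at 37 degree celsius. Luminescent ATP signal from CellTiter-Glo served as viability measure, normalized against DMSO and no-cell controls.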

MCC-26 = test: as above; conditions: MCC and control cell lines, CellTiter-Glo viability, 72 h; series mostly up to 46 µM
Procedure, shortened: as §1

MKL-1 = test: as above; conditions: MCC and control cell lines, CellTiter-Glo viability, 72 h; series mostly up to 46 µM
Procedure, shortened: as §1

MKL-2 = test: as above; conditions: MCC and control cell lines, CellTiter-Glo viability, 72 h; series mostly up to 46 µM
Procedure, shortened: as §1

UISO = test: as above; conditions: MCC and control cell lines, CellTiter-Glo viability, 72 h; series mostly up to 46 µM
Procedure, shortened: as §1

WaGa = test: as above; conditions: MCC and control cell lines, CellTiter-Glo viability, 72 h; series mostly up to 46 µM
Procedure, shortened: as §1

HEK293T [1] = test: as above; conditions: MCC and control cell lines, CellTiter-Glo viability, 72 h; at 44.8 µM (top of the series)
Procedure, shortened: as §1

NIH3T3 = test: as above; conditions: MCC and control cell lines, CellTiter-Glo viability, 72 h; at 44.8 µM (top of the series) unless noted
Procedure, shortened: as §1

C33A = test: Primary qHTS to identify gynecologic anti-cancer compounds using libraries of approved drugs and bioactive compounds (AID 1345084); conditions: Gynecologic cancer cell panel viability, ATPlite luminescence, 48 h; series mostly up to 57.5 µM; note: nearly all actives have a fitted effect of over 55% in size
Procedure, shortened: (§2)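 Five-concentration response, 48 h; readout is ATP-driven luciferase luminescence.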

CASKI = test: as above; conditions: Gynecologic cancer cell panel viability, ATPlite luminescence, 48 h; series mostly up to 57.5 µM
Procedure, shortened: as §2

Es-2 = test: as above; conditions: Gynecologic cancer cell panel viability, ATPlite luminescence, 48 h; series mostly up to 57.5 µM
Procedure, shortened: as §2

HeLa = test: as above; conditions: Gynecologic cancer cell panel viability, ATPlite luminescence, 48 h; series mostly up to 57.5 µM
Procedure, shortened: as §2

Hek293T [2] = test: as above; conditions: Gynecologic cancer cell panel viability, ATPlite luminescence, 48 h, control line for the selectivity index; series mostly up to 57.5 µM
Procedure, shortened: as §2

JEG-3 = test: as above; conditions: Gynecologic cancer cell panel viability, ATPlite luminescence, 48 h; series mostly up to 57.5 µM
Procedure, shortened: as §2

OV90 = test: as above; conditions: Gynecologic cancer cell panel viability, ATPlite luminescence, 48 h; series mostly up to 57.5 µM
Procedure, shortened: as §2

PA-1 = test: as above; conditions: Gynecologic cancer cell panel viability, ATPlite luminescence, 48 h; series mostly up to 57.5 µM
Procedure, shortened: as §2

SKOV3 = test: as above; conditions: Gynecologic cancer cell panel viability, ATPlite luminescence, 48 h; series mostly up to 57.5 µM
Procedure, shortened: as §2

Tov-21-G = test: as above; conditions: Gynecologic cancer cell panel viability, ATPlite luminescence, 48 h; series mostly up to 57.5 µM
Procedure, shortened: as §2

Measured: Potency
Potency is the fitted concentration of half-maximal effect.

O=c1cc(N2CCOCC2)oc2c(-c3cccc4c3sc3ccccc34)cccc12
inactive: MCC-13 | MCC-26 | MKL-1 | MKL-2 | UISO | WaGa

CC(C)n1cnc2c(NCCCCCCNC(=O)OC(C)(C)C)nc(NCCO)nc21
inactive: MCC-13 | MCC-26 | MKL-1 | MKL-2 | UISO

NC1=N[C@@]2(c3cc(NC(=O)c4ccc(F)cn4)ccc3F)COC[C@@H]2CS1
active: MKL-1 10.5 µM
inactive: MCC-13 | MCC-26 | MKL-2

O=c1c(O)c(-c2ccc(O)cc2)oc2cc(O)cc(O)c12
inactive: HEK293T [1] | MCC-13 | MCC-26
active: WaGa 3.72 µM

COc1cccc(-c2cc(=O)c3ccccc3o2)c1N
inactive: MCC-13 | MCC-26 | MKL-1 | MKL-2 | NIH3T3 | UISO | WaGa

COc1ccc(-c2coc3cc(O)cc(O)c3c2=O)cc1
inactive: MCC-13 | MCC-26 | MKL-1 | MKL-2 | NIH3T3 | UISO | WaGa

CC#CCn1c(N2CCC[C@@H](N)C2)nc2c1c(=O)n(Cc1nc(C)c3ccccc3n1)c(=O)n2C
inactive: MCC-13 | MCC-26 | MKL-1 | MKL-2 | NIH3T3 | UISO | WaGa

c1ccc2c(-c3cnn4cc(-c5ccc(N6CCNCC6)cc5)cnc34)ccnc2c1
active: MCC-13 10.5 µM | MCC-26 8.33 µM | MKL-1 2.96 µM

COC1CCC(N(C(=O)C2CCC(C)CC2)c2cc(C3=CCCCC3)sc2C(=O)O)CC1 (stereo unspecified)
inactive: MCC-13 | MCC-26 | MKL-1 | MKL-2 | UISO | WaGa

CC(C)C(C)C=CC(C)C1CCC2C3=CC=C4CC(O)CCC4(C)C3CCC21C (stereo unspecified)
inactive: MCC-13 | MCC-26 | MKL-1 | MKL-2 | UISO | WaGa

Cc1ccc(/C=N/NC(=O)c2ccccc2Oc2ccccc2)o1
inactive: MCC-13 | MCC-26 | MKL-1 | MKL-2 | UISO | WaGa

Nc1ncnc2c1nc(Cl)n2[C@@H]1O[C@H](CO)[C@@H](O)[C@@H]1O
inactive: MCC-13 | MCC-26

COc1cccc2c1CCCC2CCCN1CCN(C2CCCCC2)CC1 (stereo unspecified)
inactive: MCC-13 | MCC-26 | MKL-1

O=C1c2ccccc2-[n+]2ccc3c([nH]c4ccccc43)c21
active: MCC-13 3.32 µM | MCC-26 7.43 µM | MKL-1 1.05 µM | MKL-2 3.32 µM | UISO 0.662 µM | WaGa 2.35 µM

O=C1C(Cl)=C(NCCN2CCOCC2)C(=O)c2ncccc21
active: MCC-13 16.6 µM | MCC-26 8.33 µM | MKL-1 1.32 µM | MKL-2 2.96 µM | UISO 8.33 µM

CCc1ccc(OCc2ccccc2C(=O)Nc2ccc3nc(C)cc(N)c3c2)cc1
active: MCC-13 18.7 µM

CCCCCN(C)CCC(O)(P(=O)(O)O)P(=O)(O)O
inactive: MCC-13 | MCC-26 | MKL-1 | MKL-2 | NIH3T3 | UISO | WaGa

CCC(=O)O[C@]1(C(=O)CO)CC[C@H]2[C@@H]3CCC4=CC(=O)CC[C@]4(C)[C@@H]3CC[C@@]21C
inactive: MCC-13 | MCC-26 | MKL-1 | MKL-2 | NIH3T3 | UISO | WaGa

Nc1ncnc2c1ncn2[C@@H]1O[C@H](CO)C[C@@H]1O
active: WaGa 14.8 µM
inactive: MCC-13 | MCC-26 | MKL-1 | MKL-2 | UISO

CC(=NNC(=S)N1CCC1)c1ccccn1
inactive: MKL-1 | MKL-2
active: MCC-13 0.0743 µM | MCC-26 0.418 µM | UISO 0.0033 µM | WaGa 0.0007 µM

CC[C@@H]1C=C(C)C[C@H](C)C[C@H](OC)[C@H]2O[C@@](O)(C(=O)C(=O)N3CCCC[C@@H]3C(=O)O[C@H](C(C)=C[C@@H]3CC[C@H](Cl)[C@H](OC)C3)[C@H](C)[C@@H](O)CC1=O)[C@H](C)C[C@H]2OC
inactive: MCC-13 | MCC-26

COc1ccc(-c2cc(=O)c3c(O)cc(O)cc3o2)cc1O
inactive: MCC-13 | MCC-26 | MKL-1 | MKL-2

O=c1c(-c2ccc(O)cc2)coc2cc(O[C@@H]3O[C@H](CO)[C@H](O)[C@H](O)[C@H]3O)ccc12
inactive: MCC-13 | MCC-26 | MKL-1 | MKL-2 | UISO | WaGa

O=c1cc(-c2ccccc2)oc2cc(O)cc(O)c12
inactive: MCC-13 | MCC-26 | MKL-1 | MKL-2 | UISO | WaGa

CN(C)c1cc(NC(=O)CNC(C)(C)C)c(O)c2c1C[C@@H]1C[C@H]3[C@H](N(C)C)C(=O)C(C(N)=O)=C(O)[C@@]3(O)C(=O)C1=C2O
inactive: MCC-13 | MCC-26 | MKL-1 | MKL-2 | UISO | WaGa | C33A | CASKI | Es-2 | HeLa | Hek293T [2] | JEG-3 | OV90 | PA-1 | SKOV3 | Tov-21-G

C[C@]12CCC3c4ccc(O)cc4CCC3C1CCC2=O (stereo partly specified)
inactive: MCC-13 | MCC-26 | MKL-1 | MKL-2 | WaGa

COc1ccc(Cc2ccc(NC(N)=O)cc2)cc1-c1cccc(Cl)c1
inactive: MCC-13 | MCC-26 | MKL-1 | MKL-2 | UISO | WaGa | C33A | CASKI | Es-2 | HeLa | Hek293T [2] | JEG-3 | OV90 | PA-1 | SKOV3 | Tov-21-G

COc1ncc(-c2ccc3nccc(-c4ccnnc4)c3c2)cc1NS(=O)(=O)c1ccc(F)cc1F
active: MCC-13 0.833 µM | MCC-26 0.372 µM | MKL-1 1.48 µM | MKL-2 0.105 µM | UISO 0.0235 µM | WaGa 0.526 µM | HeLa 0.631 µM | Hek293T [2] 0.1 µM | JEG-3 25.1 µM | OV90 3.55 µM | PA-1 0.355 µM | Tov-21-G 12.6 µM
